Experimental data reported in PubChem BioAssay AID1347426 (Functional Genomics Laboratory (NCATS/FGL), 2020).
In all, about 31,000 sequences went through this assay and about 1,400 (4.5%) were called active.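 Rule for the calls: active = median seed-adjusted z-score above 1 or below -1; inactive = the rest.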 The entries come from a sample that favours actives as a whole.

Experiment: Novel Modifiers of Survival Motor Neuron (SMN) Protein: Gene Identification via Genome-wide siRNA Screen;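 note: luminescence tracks full-length SMN protein made from the SMN2 reporter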
Settings: HEK293T SMN2-luciferase reporter, siRNA knockdown, 72 h; actives lie on both sides
Procedure, shortened: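 HEK293T cells stably expressing an SMN2 splicing/cDNA-luciferase reporter were reverse-transfected with a druggable-genome siRNA library and read by luminescence at 72 hours; hits defined by MAD score above 1.0 or below -1.0.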

Row | Sequence | median seed-adjusted z-score
1 | GGAUGUGGUUUAUUAUACATT against SLC16A9 | 0.125 (inactive)
2 | GCCUUGCGCUAAAUCUCGATT against NSD1 | -0.372 (inactive)
3 | AGGUGAUGUCGGUCGGAGATT against RAB24 | 0.123 (inactive)
4 | CCACGUGUUUCAAAGCAGATT against GPR172B | 0.184 (inactive)
5 | AAAUCCCGGUGAUCAUCGATT against MAP1LC3A | 0 (inactive)
6 | GCAACGGUGCUUUCCCAGATT against CASKIN1 | 0.555 (inactive)
7 | CCUCCUCACCAAACCCAUUTT against SLC5A1 | -0.812 (inactive)
8 | GGCAUUACCGUGUAUAACATT against CHST10 | 0.115 (inactive)
9 | AGACCAUAACUACUCACUATT against KDELR3 | 0.476 (inactive)
10 | GGAAUGCUAUGAUAGACGATT against GNAQ | -1.23 (active)
11 | GGGUUGAAGGUGAUCAUCATT against IMMP2L | 0.919 (inactive)
12 | CAACCACCCUCACAUCAUUTT against NUAK2 | -0.0601 (inactive)
13 | GGACUUUAUUCGGAAGCUUTT against DAPK2 | 0.268 (inactive)
14 | GUGCAUAAGUGUUAGGGAATT against SLC17A2 | 0.141 (inactive)
15 | GAGUCGUUGUCCAUCUUAATT against SR140 | 1.16 (active)
16 | CAAAUUUCCUGUUAAUCGATT against APPL1 | 0 (inactive)
17 | GGCCGGAGAUUAUCCUCAATT against MIXL1 | -0.204 (inactive)
18 | GAUUUCUAGGCAUCCCGUATT against ARSA | 0.0938 (inactive)
19 | CCUUGACCAUGAAAAAGAATT against ZNF704 | -0.15 (inactive)
20 | CAGCGUGCAUUUUCACUAATT against AKAP11 | -0.0405 (inactive)
21 | GAGCGAAGGUCAUAAUACATT against MORC4 | 0.13 (inactive)
22 | CAGCUUAAUUUUUACGCAATT against IPMK | -0.00138 (inactive)
23 | GCGUGUUCCCAAUAGUGUATT against OGT | 0.411 (inactive)
24 | UGGACAACUUUGUACCUAATT against EBP | 0.017 (inactive)

Row | Sequence | median seed-adjusted z-score
25 | GAUACUACCCUGAUCAUAUTT against TMTC3 | 0.266 (inactive)
26 | GUGUCGUCGUAGAAAGAGATT against WEE1 | -4.05 (active)
27 | GCAGCAUUAUAGUCGUAUUTT against PRSS7 | 0.0614 (inactive)
28 | CCCUCCAAAUAGCAAAUGUTT against PCOLCE2 | -1.15 (active)
29 | GGACGAGAGAUGUACAUUATT against CNGA1 | -1.08 (active)
30 | GAGCGACUUUGAUCACCAUTT against PANK2 | 0.121 (inactive)
31 | UCACGGCUCUGUUGAAUGUTT against DUSP4 | -0.176 (inactive)
32 | GCACAAGUGCUGAGCCAGATT against LENG9 | 0.607 (inactive)
33 | CUACACCUGUUUCAACAGATT against USPL1 | -1.87 (active)
34 | AGCUCACACUAUGCAUUGATT against KRTAP2-2 | -0.212 (inactive)
35 | GGAUAGUGAGGAUAAGGAATT against PPP1R15A | 0.539 (inactive)
36 | CCUCCGGAACAAGAACUAATT against ZNF397 | -0.107 (inactive)
37 | GGAUGCACUUCUAAACUCATT against AKR1D1 | 0.211 (inactive)
38 | AGCACGAGCUAGUCCCUGATT against POLR2E | -1.25 (active)
39 | GGAGUUCCAAUGGAAGUUATT against PSMD14 | 0.375 (inactive)
40 | CAGUACUACGUGAAACUGATT against BAT1 | -1.49 (active)
41 | GUUCCGAAGUGGUCUCAUUTT against MINPP1 | -0.0107 (inactive)
42 | GAUGGAAGAUGGAACGGUUTT against CDC42BPA | 0.257 (inactive)
43 | GCUUCUUCGAGAAACAGAATT against RBMY1F | 0.2 (inactive)
44 | GCACGAAAAUCCCGACAUATT against DDX54 | 0 (inactive)
45 | CCUCGGAAGAGAUCACUAUTT against POU2F1 | 0.317 (inactive)
46 | GGCUGACAGUAGCUAAGCUTT against RAPGEF4 | -0.197 (inactive)
47 | UCGAUGUACUGGAGACGGATT against NUCB1 | 0.232 (inactive)
48 | GAGAGUGCCUUACACCAAATT against HOXD13 | 0.116 (inactive)

Row | Sequence | median seed-adjusted z-score
49 | GUUUCAUCUGGGUUCGCUATT against SF3B3 | -2.53 (active)
50 | CAGCGAUUUUAAAUCGUAUTT against HSD17B13 | -0.329 (inactive)
51 | GCUGUGAGAUUUACUCUGATT against ALAS1 | -1.15 (active)
52 | CCUGUAGAUUUGUCAACUATT against RANBP2 | 1.53 (active)
53 | GCUACAUCCUGUUCGAGAATT against CYP27A1 | -0.391 (inactive)
54 | GAAGAGAUGUUCAACUGCATT against RAB35 | 0.317 (inactive)
55 | ACCGAGACCUCAAACCUGATT against PSKH1 | -2.03 (active)
56 | GAACUUCUACUUUAACAAATT against HS3ST1 | 1.21 (active)
57 | CAUCAGGAAUGGAAUUACATT against SKIL | -0.868 (inactive)
58 | CAGCCCGUUUUGAAGGGUATT against CRIP3 | 1.7 (active)
59 | GCCAGAGUCCUGAUGCACATT against GPR31 | -0.0381 (inactive)
60 | CCAAGGAGGUGCACUAUAATT against FHL1 | 0.574 (inactive)
61 | GGAAGGCAGAUGUAUCUUUTT against CMPK1 | -0.363 (inactive)
62 | CGCGGAAACUUGUCCCUAUTT against SP2 | -0.617 (inactive)
63 | CAGUUACUAUAAAAACCGATT against ZNF711 | 0.254 (inactive)
64 | GAGCAAGACUUCUACGUGATT against SERPINA5 | -1.01 (active)
65 | CAACAAGUGUCUAAAUGUUTT against GNG11 | 0.00609 (inactive)
66 | GCUGUGCCUUAUAACCGAATT against LRRK2 | -0.671 (inactive)
67 | CAUACACUCUACUCCUGCUTT against CDH26 | 0 (inactive)
68 | CGUCAGCUAUGUAAUGUUUTT against SLC22A7 | -0.387 (inactive)
69 | CCGUUAGACCAGAACGGAATT against MGA | 0.0136 (inactive)
70 | GUCUUUACUCUUCAACUGATT against THBS4 | -0.28 (inactive)
